Measurements from the supplement of paper PMC6555819.

How the values were obtained:
Test in all cases: PBM binding z-score (relative to random genomic background probes); higher = stronger binding; sequences stand for … in GC…GCGATTGACAGCGTAGAATGAAGG
[1] = system: FXR:RXRa (NR concentration 270 nM, RXRa partner concentration 90 nM)
Procedure, shortened: (§1)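 The probes on custom Agilent 4×180K protein-binding microarrays were double-stranded, with 34-nt variable regions bearing direct-repeat seeds, single-nucleotide variants, half-site ablations and random human genomic background sequences. Incubation lasted 1 h with ligand-free nuclear receptor dimers in PBS pH 7.4, 2% milk, 0.02% Triton X-100, 1 mM DTT, 0.2 mg/mL BSA and 0.4 mg/ml salmon testes DNA. Antibodies against each partner (one per run) detected bound dimers, and fluorescence scans were regression-normalized. Binding z-scores take the random background probes as reference.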

[2] = system: LXRa:RXRa (NR concentration 270 nM, RXRa partner concentration 90 nM)
Procedure, shortened: as §1

[3] = system: LXRa homodimer (NR concentration 270 nM)
Procedure, shortened: as §1

[4] = system: LXRb:RXRa (NR concentration 270 nM, RXRa partner concentration 90 nM)
Procedure, shortened: as §1

[5] = system: LXRb homodimer (NR concentration 270 nM)
Procedure, shortened: as §1

[6] = system: PPARa:RXRa (NR concentration 270 nM, RXRa partner concentration 90 nM)
Procedure, shortened: as §1

[7] = system: PPARg:RXRa (NR concentration 180 nM, RXRa partner concentration 90 nM)
Procedure, shortened: as §1

[8] = system: PPARg:RXRa 270nM:90nM, anti-RXR (NR concentration 270 nM, RXRa partner concentration 90 nM)
Procedure, shortened: as §1

[9] = system: PPARg:RXRa 30nM:10nM, anti-RXR (NR concentration 30 nM, RXRa partner concentration 10 nM)
Procedure, shortened: as §1

[10] = system: PPARg:RXRa 90nM:30nM, anti-RXR (NR concentration 90 nM, RXRa partner concentration 30 nM)
Procedure, shortened: as §1

[11] = system: PPARg:RXRa DBDmut IVT, anti-RXR (DBD mutation: RXRa K156A/R161A, NR concentration 270 nM, RXRa partner concentration 90 nM)
Procedure, shortened: as §1

[12] = system: PPARg:RXRa IVT, anti-PPARg (NR concentration 270 nM, RXRa partner concentration 90 nM)
Procedure, shortened: as §1

[13] = system: PPARg DBDmut:RXRa IVT, anti-PPARg (DBD mutation: PPARg1 K132A/R137A, NR concentration 270 nM, RXRa partner concentration 90 nM)
Procedure, shortened: as §1

[14] = system: PPARg DBDmut IVT, anti-PPARg (DBD mutation: PPARg1 K132A/R137A, NR concentration 270 nM)
Procedure, shortened: as §1

[15] = system: PPARg homodimer (NR concentration 180 nM)
Procedure, shortened: as §1

[16] = system: PXR:RXRa (NR concentration 270 nM, RXRa partner concentration 90 nM)
Procedure, shortened: as §1

[17] = system: PXR homodimer (NR concentration 270 nM)
Procedure, shortened: as §1

[18] = system: RARa:RXR (NR concentration 270 nM, RXRa partner concentration 90 nM)
Procedure, shortened: as §1

[19] = system: RARa homodimer (NR concentration 270 nM)
Procedure, shortened: as §1

[20] = system: RARb:RXRa (NR concentration 270 nM, RXRa partner concentration 90 nM)
Procedure, shortened: as §1

Row | Sequence | PBM binding z-score [1] | PBM binding z-score [2] | PBM binding z-score [3] | PBM binding z-score [4] | PBM binding z-score [5] | PBM binding z-score [6] | PBM binding z-score [7] | PBM binding z-score [8] | PBM binding z-score [9] | PBM binding z-score [10] | PBM binding z-score [11] | PBM binding z-score [12] | PBM binding z-score [13] | PBM binding z-score [14] | PBM binding z-score [15] | PBM binding z-score [16] | PBM binding z-score [17] | PBM binding z-score [18] | PBM binding z-score [19] | PBM binding z-score [20]
1 | TCAGACAGGTGAAGGTAACTCATGTACGCAGTCG | 0.849 | 1.03 | -0.116 | 0.964 | -0.0252 | 1.26 | 0.954 | 2.14 | 4.07 | 2.81 | 2.93 | 1.04 | 0.0578 | 0.317 | 0.397 | 0.672 | 0.214 | 0.117 | 0.348 | 1.04
2 | CCTTACGGGTCCAGGTTATAGCACGGGTGGTACG | -0.118 | -0.304 | -0.277 | -0.566 | -1.29 | -0.292 | 0.168 | -0.847 | -0.404 | -0.604 | -1.08 | -0.342 | -0.7 | -1.74 | -0.0235 | -0.402 | -0.186 | -0.536 | 0.162 | 0.245
3 | CGAACTAGGTCATAGACAGGACAGTGAATAGTAA | 3.32 | 2.16 | 0.422 | 1.64 | -0.534 | 4.33 | 7.56 | 6.26 | 3.94 | 5.68 | 7.81 | 8.39 | 2.54 | 1.39 | 1.46 | 1.43 | 0.213 | 2.07 | 0.165 | 3.55
4 | TCATATAGGTGAACAGGTGAAAGTCCGTAAGTTA | 1.35 | 1.14 | 0.444 | 1.22 | 0.00841 | 3.47 | 4.77 | 4.6 | 4.3 | 4.44 | 6.52 | 6.31 | 1.63 | 1.36 | 1.1 | 1 | 0.638 | 1.46 | 0.907 | 1.64
5 | CATACAGGGTCAGCTAGGGCAGAGTAGGGACGGC | 4.71 | 3.1 | -0.0929 | 2.23 | 0.47 | 4.21 | 3.23 | 3.05 | 0.549 | 1.75 | 1.09 | 2.7 | 1.4 | -0.307 | 2.1 | 2.54 | 0.343 | 3.11 | 0.618 | 4.28
6 | CTCGAAAGGTCGTGCTCAGTTGAGTATACCAAAC | 4.37 | 3.75 | 0.291 | 3.5 | 0.338 | 4.85 | 2.54 | 3.47 | 0.941 | 2.53 | 0.724 | 1.41 | 0.908 | 0.182 | 1.01 | 3.56 | 0.333 | 3.85 | 0.101 | 3.85
7 | GCTTACGGGTCAAAGTTTATAGCATGAATAGAAT | 6.86 | 4.62 | 0.38 | 4.67 | 0.532 | 6.2 | 9.24 | 8.11 | 7.16 | 8.84 | 4.19 | 5.17 | 1.43 | 1.62 | 2.34 | 4.83 | 1.1 | 6.42 | 0.895 | 4.06
8 | CCGAGTAGGTTATGGGGCATTAAGGCAACGGTGA | 0.273 | 0.355 | 0.112 | 0.489 | 0.086 | 1.94 | 3.57 | 4.37 | 2.35 | 3.99 | 3.03 | 3.54 | -0.853 | -0.637 | 1.15 | -0.0362 | -0.296 | 0.648 | 0.0185 | 0.818
9 | TGGAGTAGGTTAGGGGCATTCAGAATGGCGTCGA | 1.13 | 0.934 | 0.271 | 1.91 | 1.89 | 1.98 | 2.21 | 3.05 | 1.46 | 2.46 | 2.77 | 3.44 | 1.09 | 0.719 | 2.02 | 1.18 | 1.43 | 0.932 | 0.935 | 1.6
10 | CCTTACGGGTCAAGGTTATAGCACGGGTGGTACG | 5.23 | 3.73 | 0.318 | 2.98 | 0.019 | 5.02 | 4.65 | 4.69 | 2.06 | 3.64 | 1.93 | 3.57 | 0.0487 | -0.257 | 1.58 | 3.2 | 0.367 | 4.01 | 0.705 | 4.13
11 | CCTTACGGGTCACTCCAGGTTATAGTATCGGAGT | 4.76 | 7.84 | 2.33 | 5.52 | 0.0567 | 4.62 | 3.5 | 3.93 | 1.33 | 2.85 | 2.7 | 3.52 | 0.75 | 0.31 | 1.56 | 4.94 | 0.228 | 3.64 | 0.304 | 3.8
12 | CCCACTGGGCCACGAAAGGTCATTGATTCAGTGA | 3.78 | 5.11 | 5.17 | 4.22 | 0.369 | 4.8 | 4.92 | 4.99 | 1.85 | 3.53 | 4.55 | 6.02 | 1.73 | 0.623 | 3 | 5.57 | 1.48 | 5.51 | 1.31 | 4.1
13 | GATACAGGGTCAGCTCGAGGCCAGAGTATGGAAA | 4.59 | 2.87 | -0.199 | 2.4 | -0.786 | 4.56 | 3.36 | 3.21 | 0.631 | 2.06 | 1.36 | 2.36 | -0.23 | -0.691 | 1.54 | 3.47 | -0.0374 | 3.66 | -0.0976 | 4.12
